Compounds with a hit are over-represented: about 19% of the library has one in this group of screens.
uPA generation – cell surface uPA generation inhibition; 0.31% of 330,000 active; Potency, µM (top dose mostly 38.3 µM), for the others: at the highest dose activity change, negative = inhibition, hits mostly inhibitors; cell surface uPA generation assay, qHTS; active = well fitted inhibition curve with a large enough effect; inconclusive = small, poorly fitted or top-dose-only effect; inactive = no such curve, though single readings can be large or run the other way; tested in mouse RAW 264.7 cells; also: potency is read from the fitted curve at half-maximal effect; nearly all actives have a fitted effect of over 55% in size
IL1B secr inh – inflammasome signaling inhibition, IL-1 beta readout; THP-1 LPS/ATP IL-1B secretion, AlphaLISA, 16 h; hits give low values; activity change, % at 57.5 µM; 4.7% of 360,000 active; AID 743279; in the data active = activity change below about -50%; inconclusive = mostly about -30% to -49%
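Secreted IL-1B measured by AlphaLISA bead assay after 16 h compound exposure of THP-1 cells; compounds (final up to 57.5 uM) added 1 h before LPS (250 ng/mL) and ATP (1.25 mM) stimulation; lower signal means less secretion.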
TDP1 cell noCPT – qHTS for Inhibitors of human tyrosyl-DNA phosphodiesterase 1 (TDP1): qHTS in cells in absence of CPT; DT40 Tdp1-/- hTDP1 cells, no CPT, ATP luminescence, 48 h; Potency, µM (titrated, usually from 46.2 µM), for the others: at the highest dose activity change, negative = growth inhibition, usual class: inhibitors; 15% of 420,000 active; AID 686978, 2013; also: potency is read from the fitted curve at half-maximal effect; nearly all actives have a fitted effect of over 55% in size
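Growth of hTDP1-complemented DT40 Tdp1-knockout cells is measured by ATP luminescence after at least 48 hr compound exposure at 37 °C, with DMSO substituting for the 20 nM CPT used in the parallel screen.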
TDP1 cell CPT – DT40-hTDP1 cell growth loss with CPT. chicken DT40 Tdp1-/-;hTDP1 cells + 20 nM CPT, ATP luminescence, 48 h. Potency, µM (top dose mostly 46.2 µM), for the others: at the highest dose activity change, negative = growth inhibition, actives largely listed as inhibitors. 12% of 420,000 active. AID 686979; also: potency is read from the fitted curve at half-maximal effect; nearly all actives have a fitted effect of over 55% in size
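Chicken DT40 Tdp1-/- cells complemented with human TDP1, 400 cells/well, exposed to compounds plus 20 nM camptothecin for at least 48 h at 37 C; viability read as ATP content by CellTiter-Glo luminescence.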
HT1080 IDH1KD tx – toxicity to HT-1080 IDH1 knockdown cells (counter line) | 2% of 360,000 active | HT-1080 IDH1 knockdown viability, ATP luminescence, 48 h | Potency, µM (series often up to 46.1 µM), inactives show at the top dose activity, negative = toxicity, actives largely listed as cytotoxic;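 also: potency is read from the fitted curve at half-maximal effect; 0% = DMSO wells and -100% = cell-free medium wells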
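Viability of IDH1-knockdown HT-1080 fibrosarcoma cells was assessed by CellTiter-Glo after 48 h at 37 °C with titrated compound; concentration-effect curves were classified by fit quality and response size.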
HT1080-NT tox – kills 2HG-producing HT-1080-NT fibrosarcoma cells. HT-1080-NT fibrosarcoma viability, CellTiter-Glo ATP luminescence, 48 h. Potency, µM (highest dose often 46.1 µM), inactives show at the highest dose activity, negative = less viability, actives largely listed as cytotoxic. 1.6% of 360,000 active. AID 686970;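 also: NT is the 2HG producing partner of a matched IDH1 knockdown line; potency is read from the fitted curve at half-maximal effect; 0% = DMSO-treated cells and -100% = media-only wells without cells; nearly all actives have a fitted effect of over 55% in size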
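Viability by CellTiter-Glo luminescence after 48 h compound exposure at 37C of HT-1080-NT cells (750/well, RPMI, 5% FBS). % activity scaled between DMSO wells and medium-only wells, then curve-fitted and categorized by curve class.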
Active calls of the source: *; ? = inconclusive; · = no result given. Unless noted, calls follow the shape of the dose curve; as a rule, active = well fitted curve in the direction sought with a large enough effect; inconclusive = small, poorly fitted or top-dose-only effect, or another doubt; inactive = no such curve, though single readings can be large; an effect the other way counts as inactive or inconclusive. Unless noted, % is scaled to controls: 0 for no effect and ±100 for the full control effect.

SMILES | uPA generation | IL1B secr inh | TDP1 cell noCPT | TDP1 cell CPT | HT1080 IDH1KD tx | HT1080-NT tox
CCOc1ccc(NS(=O)(=O)c2ccc3c(c2)NC(=O)CCS3)cc1 | · | · | 12µM* | ? | · | ·
COc1ccccc1NC(=O)c1cc(S(=O)(=O)N2CCCC2)cn1C | 3% | -19 | -13% | -23% | 3% | 16%
CCOC(=O)[C@H]1[C@H]2COc3ccc(Br)cc3[C@@H]2N2C(=O)CN(Cc3ccc(Cl)cc3)C(=O)[C@@]12C | -13% | -11 | ? | 18µM* | -22% | -26%
C/C=C\C=C/C(=O)Nc1cccc(C2=NOC3(C2)C[C@@H](C(N)=O)N(C(=O)/C=C/C=C\C)C3)c1 (stereo partly drawn) | -7% | -5 | 0% | ? | -2% | 10%
O=C(/C=C/c1cccc(Br)c1)NCc1ccncc1 | 4% | -17 | 1% | -4% | -14% | -6%
O=C(NCc1ccccc1CN1CCCC1)c1ccc(S(=O)(=O)Nc2ccccc2)cc1 | · | ? | 13µM* | 21µM* | ? | -16%
CCSc1ncc(Cl)c(C(=O)Nc2sc3c(c2C(=O)OC)CCCC3)n1 | · | · | -8% | 0% | · | ·
CC(=O)c1ccc(NC(=O)C(C)Sc2nnc(-c3ccncc3)n2C2CC2)cc1 (stereo not drawn) | 7% | 1 | -7% | 7% | 8% | 4%
CCN1C(=O)C(O)(C2COC(C)(C)CC2=O)c2ccccc21 (stereo not drawn) | -6% | 5 | 8.2µM* | 13µM* | 25% | 22%
NC(Cc1ccccc1)c1csc(Nc2ccc(C(=O)c3ccccc3)cc2)n1 (stereo not drawn) | · | -69* | 8.2µM* | 15µM* | ? | ?
CCOc1nc(Nc2cc(Cl)ccc2OC)nc(OCC)n1 | 6% | 9 | ? | 21µM* | 13% | 2%
COC(=O)c1cc(NC(=O)CN(c2ccc(OC)cc2)S(=O)(=O)c2ccc(F)cc2)ccc1Cl | 0% | 0 | 18µM* | 18µM* | -9% | -11%
Clc1ccc(CCNc2nc3ccccc3s2)cc1 | 3% | -7 | ? | -29% | -8% | -5%
COc1ccc(CC(=O)OCC(=O)N2N=C(c3ccccc3)CC2c2ccc(OC)cc2)cc1 (stereo not drawn) | -6% | -2 | ? | ? | 0% | 2%
CC(C)(C)CC(=O)NCC(c1ccc2c(c1)OCO2)N1CCOCC1 (stereo not drawn) | · | · | -4% | 3% | · | ·
Cc1ccc(-c2nnc(Nc3ccc(Cl)cc3)c3ccccc23)cc1S(=O)(=O)N1CCOCC1 | · | · | 3.7µM* | 13µM* | · | ·
Cc1ccc(-c2nnc(Nc3ccc(O)cc3)c3ccccc23)cc1S(=O)(=O)N1CCCCC1 | · | · | 18µM* | 7.3µM* | · | ·
CC(C)c1nc(SCC(=O)NC2CCCCC2)c2ccccc2n1 | -2% | -7 | ? | 0% | 7% | 11%
O=C1NC[C@@H](CCCCN2C[C@H](Cc3ccccc3)N(CCC3CCCCC3)C(=O)C2=O)N(CCc2ccc(O)cc2)C1=O | · | -59* | 3% | -5% | 1% | -10%
Cc1ccc(C)c(-n2nnc(-c3nc(-c4ccccc4C)no3)c2C)c1 | · | · | 15µM* | 16µM* | · | ·
Cn1c(S(=O)(=O)c2ccc([N+](=O)[O-])cc2)nc(Br)c1Br | -8% | · | ? | 21µM* | ? | ?
COC(=O)C[C@@H]1CC[C@H](NC(=O)Nc2ccc(F)cc2)[C@@H](CO)O1 | · | 7 | 14% | 4% | 14% | 15%
CSc1ccc(CCNC(=O)CCCn2c(=O)c3cccn3c3ccccc32)cc1 | · | · | 18µM* | ? | · | ·
O=C(N[C@@H]1c2ccccc2C2(CCN(C(=O)c3ccc4c(c3)OCCO4)CC2)[C@H]1O)c1cccnc1 | · | · | -4% | ? | · | ·
Cn1c(=O)c2c(nc(CN3CCC(Cc4ccccc4)CC3)n2CCN2CCOCC2)n(C)c1=O | -1% | 0 | -28% | ? | 1% | 0%
COc1cc2ccccc2cc1C(=O)Nc1ccc(Cl)c(-c2nc3ccccc3o2)c1 | · | · | 23µM* | ? | · | ·
COc1ccc(OC)c(NC(=O)CSC2=Nc3ccccc3C3=NC(CCC(=O)NC4CCCCC4)C(=O)N23)c1 (stereo not drawn) | · | · | -27% | 0% | · | ·
CCc1ccccc1NC(=O)CSc1ncc2c(n1)-c1ccccc1N(Cc1ccc(C)cc1)S2(=O)=O | · | · | -22% | -11% | · | ·

From PubChem BioAssay
